Test results: PubChem BioAssay AID623970 (The Scripps Research Institute Molecular Screening Center, 2012)
Activity calls are given as the source filed them. Rule as the data show it: active = IC50 below about 90 µM; inactive = the rest.

assay: compound-DNA interaction, SYBR readout – biochemical, fluorescence, artefact control for HCV NS3 helicase inhibitor project, late-stage follow-up (AID 623970); details: DNA binding, SYBR dye displacement fluorescence

Compound	IC50
Cc1ccc2nc(-c3ccc4nc(-c5ccc(NC(=O)Nc6ccccc6)cc5)sc4c3)sc2c1S(=O)(=O)O	> 100 µM (inactive)
Cc1ccc2nc(-c3ccc4nc(-c5ccc(NC(=O)c6ccc(C(F)(F)F)cc6)cc5)sc4c3)sc2c1S(=O)(=O)O	29 µM (active)
Cc1ccc2nc(-c3ccc4nc(-c5ccc(NC(=O)c6ccc(Cl)cc6)cc5)sc4c3)sc2c1S(=O)(=O)O	31 µM (active)
Cc1ccc2nc(-c3ccc4nc(-c5ccc(NC(=O)c6cccc(C(F)(F)F)c6)cc5)sc4c3)sc2c1S(=O)(=O)O	> 100 µM (inactive)
Cc1ccc2nc(-c3ccc4nc(-c5ccc(NC(=O)c6ccc(N)cc6)cc5)sc4c3)sc2c1S(=O)(=O)O	55 µM (active)
Cc1ccc2nc(-c3ccc(NC(=O)c4ccc(NC(=O)c5ccc(C(F)(F)F)cc5)cc4)cc3)sc2c1S(=O)(=O)O	> 100 µM (inactive)
Cc1ccc2nc(-c3ccc4nc(-c5ccc(NC(=O)c6cccc(Cl)c6)cc5)sc4c3)sc2c1S(=O)(=O)O	> 100 µM (inactive)
Cc1ccc2nc(-c3ccc4nc(-c5ccc(NC(=O)c6cc(C(F)(F)F)cc(C(F)(F)F)c6)cc5)sc4c3)sc2c1S(=O)(=O)O	86 µM (active)
Cc1cc2sc(-c3ccc4nc(-c5ccc(N)cc5)sc4c3)nc2cc1S(=O)(=O)O	32 µM (active)
Cc1ccc2nc(-c3ccc4nc(-c5ccc(NC(=O)c6ccccc6)cc5)sc4c3)sc2c1S(=O)(=O)O	> 100 µM (inactive)
Cc1ccc2nc(-c3ccc4nc(-c5ccc(NS(=O)(=O)c6ccc(C(F)(F)F)cc6)cc5)sc4c3)sc2c1S(=O)(=O)O	82 µM (active)
COC(=O)c1ccc(C(=O)Nc2ccc(-c3nc4ccc(-c5nc6ccc(C)c(S(=O)(=O)O)c6s5)cc4s3)cc2)cc1	> 100 µM (inactive)
Cc1ccc2nc(-c3ccc4nc(-c5ccc(NC(=O)c6cc(F)cc(C(F)(F)F)c6)cc5)sc4c3)sc2c1S(=O)(=O)O	> 100 µM (inactive)
Cc1ccc2nc(-c3ccc4nc(-c5ccc(NC(=O)c6cc(C(F)(F)F)ccc6F)cc5)sc4c3)sc2c1S(=O)(=O)O	> 100 µM (inactive)
CCOc1ccc2c(NNC(=O)c3cnccn3)c3c(nc2c1)CCCC3	> 100 µM (inactive)
Cc1ccc2nc(-c3ccc4nc(-c5ccc(NC(=O)c6ccc(Br)cc6)cc5)sc4c3)sc2c1S(=O)(=O)O	30 µM (active)
CCN(CC)c1ccc(-c2nc3ccc(-c4nc5ccc(C)c(S(=O)(=O)O)c5s4)cc3s2)cc1	26 µM (active)

Compound	IC50
Cc1ccc2nc(-c3ccc(N)cc3)sc2c1S(=O)(=O)O	> 100 µM (inactive)
Cc1ccc2nc(-c3ccc4nc(-c5ccc(NC(=O)c6ccc(C(F)(F)F)c(F)c6)cc5)sc4c3)sc2c1S(=O)(=O)O	28 µM (active)
Cc1ccc2nc(-c3ccc4nc(-c5ccc(NC(=O)c6cc(F)ccc6C(F)(F)F)cc5)sc4c3)sc2c1S(=O)(=O)O	> 100 µM (inactive)
Cc1ccc2nc(-c3ccc4nc(-c5ccc(NC(=O)c6ccc(N(C)C)cc6)cc5)sc4c3)sc2c1S(=O)(=O)O	> 100 µM (inactive)
Cc1ccc2nc(-c3ccc4nc(-c5ccc6nc(-c7ccc(N)cc7)sc6c5)sc4c3)sc2c1S(=O)(=O)O (tested in a mixture with another compound)	43 µM (active)
Cc1ccc2nc(-c3ccc4nc(-c5ccc(NC(=O)c6ccccc6C(F)(F)F)cc5)sc4c3)sc2c1S(=O)(=O)O	> 100 µM (inactive)
COc1ccc(C(=O)Nc2ccc(-c3nc4ccc(-c5nc6ccc(C)c(S(=O)(=O)O)c6s5)cc4s3)cc2)cc1	> 100 µM (inactive)
Cc1ccc2nc(-c3ccc(NC(=O)c4ccc(N)cc4)cc3)sc2c1S(=O)(=O)O	> 100 µM (inactive)
Cc1ccc2nc(-c3ccc(NC(=O)c4ccc(NC(=O)c5ccc(NC(=O)OCC6c7ccccc7-c7ccccc76)cc5)cc4)cc3)sc2c1S(=O)(=O)O	> 100 µM (inactive)
Cc1cc(C(O)(c2ccc(Nc3ccccc3)cc2)c2ccc(Nc3ccc(S(=O)(=O)O)cc3)cc2)ccc1N (centres undefined)	17 µM (active)
Cc1ccc2nc(-c3ccc4nc(-c5ccc(NC(=O)Nc6ccc(C(F)(F)F)cc6)cc5)sc4c3)sc2c1S(=O)(=O)O	18 µM (active)
Cc1cc2sc(-c3ccc(N)cc3)nc2cc1S(=O)(=O)O	> 100 µM (inactive)
Cc1ccc(NC(=O)Nc2ccc(-c3nc4ccc(-c5nc6ccc(C)c(S(=O)(=O)O)c6s5)cc4s3)cc2)cc1	18 µM (active)
Cc1ccc2nc(-c3ccc4nc(-c5ccc(NC(=O)c6ccncc6)cc5)sc4c3)sc2c1S(=O)(=O)O	> 100 µM (inactive)
Cc1ccc2nc(-c3ccc(NC(=O)c4ccc(NS(=O)(=O)c5ccccc5)cc4)cc3)sc2c1S(=O)(=O)O	> 100 µM (inactive)
NS(=O)(=O)c1ccc2nc(NC(=O)c3ccc4ncsc4c3)sc2c1	> 100 µM (inactive)
Cc1ccc2nc(-c3ccc4nc(-c5ccc(NC(=O)c6cccc(C(F)(F)F)c6F)cc5)sc4c3)sc2c1S(=O)(=O)O	> 100 µM (inactive)
